Measurements published in PubChem BioAssay (NCI).
About 79,000 compounds went through this panel and 15% of them were active in at least one assay; those are over-represented in the sample as a whole. A number with no mark means an inactive call. Active and inactive are the calls of the source. Rule as the data show it: active = growth inhibition above about 70%; inactive = the rest.

Key:
[1] = NCI Yeast Anticancer Drug Screen. Data for the rad50 strain (AID 155);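 also: 0% = growth of vehicle-only cultures of the same strain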; settings: S. cerevisiae rad50 strain growth inhibition, active compounds read high; at 50.0 µM unless noted
Summary of the method: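 Vehicle-treated cultures provide the reference for the growth inhibition reported for compound-exposed, repair-deficient yeast.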

[2] = NCI Yeast Anticancer Drug Screen. Data for the mec2-1 strain (AID 157); settings: S. cerevisiae mec2-1 strain, active compounds read high; at 50.0 µM unless noted
Summary of the method: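 mec2-1 yeast strain, carrying an alteration in DNA damage repair or cell cycle control, was exposed to compounds; growth inhibition was measured relative to vehicle-treated controls.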

[3] = NCI Yeast Anticancer Drug Screen. Data for the sgs1 mgt1 strain (AID 161);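 also: 0% = growth of cultures given vehicle only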; settings: S. cerevisiae sgs1 mgt1 strain, active compounds read high; at 50.0 µM unless noted
Summary of the method: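 Percent growth inhibition was derived by comparing compound-exposed mutant yeast with vehicle-exposed cultures. The strain carries alterations in DNA damage repair.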

[4] = NCI Yeast Anticancer Drug Screen. Data for the cln2 rad14 strain (AID 165);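 also: 0% = growth equal to vehicle treated cultures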; settings: S. cerevisiae cln2 rad14 strain, active compounds read high; at 50.0 µM unless noted
Summary of the method: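 Yeast carrying cln2 and rad14 alterations (cell cycle control and DNA damage repair) were exposed to compounds. Growth inhibition was measured against vehicle-treated controls.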

[5] = NCI Yeast Anticancer Drug Screen. Data for the bub3 strain (AID 167); settings: S. cerevisiae bub3 mutant strain, active compounds read high; at 50.0 µM unless noted
Summary of the method: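 Mutant yeast screening strain plus compound; vehicle-treated cultures serve as the 0% inhibition reference.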

[6] = NCI Yeast Anticancer Drug Screen. Data for the mlh1 rad18 strain (AID 175); settings: S. cerevisiae mlh1 rad18 strain growth inhibition, active compounds read high; at 50.0 µM unless noted
Summary of the method: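 Growth inhibition of the yeast strain was measured after compound exposure and expressed relative to vehicle-treated controls. The strain carries defined defects in DNA damage repair.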

Row | Structure (SMILES) | growth inhibition [1] | growth inhibition [2] | growth inhibition [3] | growth inhibition [4] | growth inhibition [5] | growth inhibition [6]
1 | CCOC(=O)C1=C(O)C[C@]2(O)C3CC=C(C)[C@@H]4CCO[C@](OC)(C[C@H]2C1)[C@]34C(=O)OC (some centres undefined) | 1% | 12.8% | 8.35% | 1% | -1.1% | 13.1%
2 | O=C(O)c1cccc(S(=O)(=O)c2ccc([N+](=O)[O-])cc2)c1 | -0.25% | 0.55% | 4.9% | -6.15% | -5.7% | 14.2%
3 | C=CCOC(=O)C(C)OC(=O)CCC(=O)OC(C)C(=O)OCC=C (centres undefined) | 5.35% | 4.3% | 4.35% | 3.95% | 6.15% | 4.85%
4 | N#CC1(c2ccccc2)CCC1 | 4.85% | -24.9% | 7.5% | 16.6% | 6.4% | 5.1%
5 | CCOC(=O)c1sc2c(c1OC(=O)c1ccc(OC)cc1)c(=O)n(-c1ccccc1)c(=S)n2-c1ccccc1 | 39.5% | 9.65% | 23.4% | 17.5% | 31% | 38.4%
6 | COc1ccc(C2=N/C(=C\c3ccccc3)C(=O)O2)cc1 | -4.05% | 8.6% | 28.4% | -22.4% | -4% | -0.9%
7 | C=CCSC(=S)Nc1nc2ccc([N+](=O)[O-])cc2s1 | -4.1% | 8.9% | 7.45% | 7.8% | -10.8% | -5.9%
8 | C[C@]12CCC(=O)C=C1CC[C@@H]1[C@@H]2C(=O)C[C@]2(C)/C(=C\C(=O)O)CC[C@@H]12 | -1% | -19.1% | 5.7% | -48.1% | -4.5% | 2.55%
9 | NC(=S)c1cccc(OCCc2ccccc2)c1 | 97.7% (active) | 99.4% (active) | 99% (active) | 96.3% (active) | 99.2% (active) | 98.7% (active)
10 | CN(C)P1(=O)N(c2ccccc2)P(=O)(N(C)C)N1c1ccccc1 (centres undefined) | -11.5% | -32.1% | -17.1% | -1.55% | -19.4% | -34.7%
11 | COc1ccc(-c2nc(N)c3ncn(C4OC(CO)C(O)C4O)c3n2)cc1 (centres undefined) | -13.2% | -23.9% | -7.15% | -12.2% | -27.1% | 15.4%
12 | C=CC(=O)NC12CC3CC(CC(C3)C1)C2 | -4.45% | -0.3% | -8.1% | -23.9% | -15.6% | 0.05%
13 | NC1CCC[C@@H](O)[C@H]1O (some centres undefined) | -4.9% | 22.9% | 8.7% | -7.1% | 9.6% | -0.55%
14 | CC(C)C(=O)Nc1ccc(S(=O)(=O)Nc2ccc(N)cc2O)cc1 | -6.8% | 6.6% | 25.1% | 1.25% | 20.1% | -0.75%
15 | COc1ccc(/C=C2\CN(CCCC(=O)O)C(=O)C2=O)cc1 | 3.6% | -7.5% | 0% | -6.45% | 4.1% | -16.7%
16 | CN1CCc2nc[nH]c2C1 | 17.2% | -4.95% | 3.2% | 10.1% | 6.4% | 10.1%
17 | CC(C)c1ccc(C2NC(c3ccccc3)c3c(ccc4ccccc34)O2)cc1 (centres undefined) | 36.9% | -4.85% | 6.1% | 0.5% | -1.6% | -1.65%
18 | CNC(=O)N(CCCCC(NC(C)=O)C(=O)NCc1ccccc1)Cc1ccccc1 (centres undefined) | -12.3% | -23.2% | -15.8% | -12.4% | -7.1% | -12.8%
19 | C=C1CC2C=CC1C2 (centres undefined) | 3.65% | -25.4% | 1.3% | 0.25% | -15.8% | 2.85%
